IL-1B inflam inh: qHTS for Inhibitors of Inflammasome Signaling: IL-1-beta AlphaLISA Primary Screen | activity change, % at 57.5 µM | THP-1 LPS/ATP IL-1B secretion, AlphaLISA, 16 h; stronger effect = lower value | AID 743279, 2014 | hit rate 4.7% among 360,000; in the data active = activity change below about -50%; inconclusive = mostly about -30% to -49%
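THP-1 cells pretreated 1 hr with compounds (up to 57.5 uM final), then stimulated with LPS (250 ng/mL final) plus ATP (1.25 mM final); secreted IL-1B measured by AlphaLISA after 16 hr, decreased signal indicating inhibition.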
RORgamma inh: qHTS for inhibitors of ROR gamma transcriptional activity. Drosophila S2 Gal4-RORgamma UAS-luciferase reporter, 20 h. Potency, µM (highest dose often 53.6 µM), hits mostly inhibitors. hit rate 5.4% among 310,000. AID 2551, 2010; also: nearly all actives have a fitted effect of over 60% in size
Target sequence (P51450 whole entry, looked up, the tested form may be a part): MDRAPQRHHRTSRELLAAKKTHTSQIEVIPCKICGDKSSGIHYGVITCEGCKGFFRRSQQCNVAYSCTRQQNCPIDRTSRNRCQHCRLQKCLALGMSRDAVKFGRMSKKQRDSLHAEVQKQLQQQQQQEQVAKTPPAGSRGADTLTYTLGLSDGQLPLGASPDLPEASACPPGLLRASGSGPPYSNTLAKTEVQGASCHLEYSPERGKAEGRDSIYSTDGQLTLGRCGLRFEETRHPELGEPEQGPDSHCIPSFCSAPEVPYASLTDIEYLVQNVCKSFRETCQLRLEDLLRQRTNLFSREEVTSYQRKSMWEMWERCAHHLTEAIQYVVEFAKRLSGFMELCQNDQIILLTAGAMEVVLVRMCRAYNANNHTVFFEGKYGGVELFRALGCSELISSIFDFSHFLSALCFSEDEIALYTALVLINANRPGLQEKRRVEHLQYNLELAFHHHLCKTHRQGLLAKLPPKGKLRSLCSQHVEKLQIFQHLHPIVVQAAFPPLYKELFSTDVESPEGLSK
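Schneider cells (Drosophila), stable Gal4 DBD–ROR gamma + UAS-luc; 1 hr cmpd preincubation; Cu2+ induction 700 uM final; 20 hr ambient; luminescence.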
LDHA inh: qHTS assay for inhibitors of human lactate dehydrogenase; L-lactate dehydrogenase A chain (Homo sapiens), P00338; purified LDHA, NADH/diaphorase-resazurin fluorescence; stronger effect = lower value; activity change, % (values are at about 110 or 230 µM); hit rate 0.15% among 480,000; AID 1347041, 2019; in the data active = activity change below about -30%; inconclusive = mostly about -25% to -30%
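Enzyme activity of human lactate dehydrogenase 5 (2 nM; 0.06 mM NADH, 0.2 mM pyruvate, 5 min, RT) is measured via a resazurin/diaphorase fluorescence readout of residual NADH.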
Gal4-VP16 FLuc: VP16 counterscreen qHTS for inhibitors of ROR gamma transcriptional activity. hit rate 3.5% among 310,000. Potency, µM (highest dose often 53.6 µM), actives largely listed as inhibitors. Drosophila S2 Gal4-VP16 UAS-luciferase, luminescence, 20 h. AID 2546, 2010;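 also: Gal4-VP16 expression switched on by copper sulfate through the metallothionein promoter; nearly all actives have a fitted effect of over 50% in size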
TDP1 cell CPT: qHTS for Inhibitors of human tyrosyl-DNA phosphodiesterase 1 (TDP1): qHTS in cells in presence of CPT; chicken DT40 Tdp1-/-;hTDP1 cells + 20 nM CPT, ATP luminescence, 48 h; Potency, µM (doses to about 46.2 µM), hits mostly inhibitors; hit rate 12% among 420,000; AID 686979, 2013; also: nearly all actives have a fitted effect of over 55% in size
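Chicken DT40 Tdp1-/- cells complemented with human TDP1, 400 cells/well, exposed to compounds plus 20 nM camptothecin for at least 48 h at 37 C; viability read as ATP content by CellTiter-Glo luminescence.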
TDP1 cell noCPT: qHTS for Inhibitors of human tyrosyl-DNA phosphodiesterase 1 (TDP1): qHTS in cells in absence of CPT. DT40 Tdp1-/- hTDP1 cells, no CPT, ATP luminescence, 48 h. Potency, µM (doses to about 46.2 µM), most hits filed as inhibitors. hit rate 15% among 420,000. AID 686978, 2013; also: nearly all actives have a fitted effect of over 55% in size
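Compound effects on proliferation are scored in DT40 Tdp1-/-;hTDP1 cells in the absence of CPT. ATP levels (CellTiter-Glo luminescence) are recorded after a ≥48 hr, 37 °C incubation.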
Hits are given with their value; 0 = inactive; ? = inconclusive; - = not tested or not shown; ! = not active in a repeat. In the library only some 18% were active in any assay of this set; here they are far more common. Unless noted, calls follow the shape of the dose curve; as a rule, active = well fitted curve in the direction sought with a large enough effect; inconclusive = small, poorly fitted or top-dose-only effect, or another doubt; inactive = no such curve, though single readings can be large; an effect the other way counts as inactive or inconclusive.

SMILES	IL-1B inflam inh	RORgamma inh	LDHA inh	Gal4-VP16 FLuc	TDP1 cell CPT	TDP1 cell noCPT
Cc1cc(C)c(S(=O)(=O)NCCc2sc(-c3cccc(F)c3)nc2C)c(C)c1	-	-	0	-	-	-
COc1ccc2c(CCNC(=O)c3ccccc3F)c[nH]c2c1	-	-	0	-	-	-
CCCCNC(=O)CSc1nc2n[nH]c(C)c2c(=N)n1-c1cccc(C)c1	-	-	0	-	18.4µM	11.6µM
COc1ccc(S(=O)(=O)N2CCOCC2)cc1N(C)S(=O)(=O)c1ccc(C)cc1	0	0	0	0	?	?
CCSc1nnc(NC(=O)C2CCCN(C(=O)c3ccc(Cl)cc3)C2)s1 (stereo unspecified)	0	-	0	-	6.5µM	5.2µM
CC(O)CN(CC(C)O)c1ccc2c(c1)Cc1cc([N+](=O)[O-])ccc1-2 (stereo unspecified)	?	-	0	-	18.4µM	14.6µM
Cc1cccc(CCNC(=O)c2c[nH]c3ccc(S(=O)(=O)Nc4ccccc4F)cc3c2=O)c1	-	-	0	-	12µM	?
Cc1cc(Nc2cccc(F)c2)nc(-c2ccccc2)n1	-	-	0	-	-	-
CC(=O)Nc1cc(-c2ccccc2N(C)C)cn2c(-c3ccccc3)cnc12	0	-	0	-	16.4µM	23.1µM
C=CCn1c(SCC(=O)Nc2c(C)n(C)n(-c3ccccc3)c2=O)nc2sc(C)c(-c3ccccc3)c2c1=O	0	0	0	0	29.1µM	?
CCOc1ccc(CN2CCc3nc(N4CCN(c5ncccn5)CC4)ncc3C2)cc1OC	-	-	0	-	20.6µM	?
CCOC(=O)c1ccc(NC(=O)Cn2nc(C)c3nn(-c4ccc(Cl)cc4)c(C)c3c2=O)cc1	-	-	0	-	0	?
Cc1ccc2c(c1)-c1c(cnn1CC(=O)N1CCN(c3cc(C)ccc3C)CC1)CO2	-	-	0	-	?	18.4µM
COc1ccc(-c2cc3ccccc3n2CC(O)CNCCO)cc1 (stereo unspecified)	0	0	0	0	23.1µM	14.6µM
CC(=O)Nc1nc(=O)c2ccccc2s1	0	?	0	?	?	?
COc1ccc(NC(=O)c2cc(-c3cc(F)ccc3OC)n[nH]2)cn1	-	-	0	-	?	?
C[C@H](CO)N1C[C@H](C)[C@@H](CN(C)C(=O)Nc2ccc(C(F)(F)F)cc2)Oc2ccc(NC(=O)Nc3ccc(C(F)(F)F)cc3)cc2C1=O	?	-	0	-	?	?
Cc1ccc(S(=O)(=O)N2C[C@@H](C)[C@]3(C2)[C@H](O)[C@H](OC(=O)Nc2cccs2)C[C@H]2C(=O)N(c4ccccc4)C(=O)[C@H]23)cc1	-109	-	0	-	23µM	16µM
O=C(CSCc1cnn(-c2ccccc2)c1-n1cccc1)NCC1CCCO1 (stereo unspecified)	0	0	0	0	?	?
COc1ccc2c(c1)C(=O)[C@H](O)[C@@H](c1ccc(OC)c(Br)c1)O2	0	7.1µM	0	13µM!	?	?
CN(C)S(=O)(=O)c1ccc2c(c1)cc(C(=O)NCC1CCCO1)n2C (stereo unspecified)	-	-	0	-	-	-
CCCCN(C)CCNC(=S)Nc1ccc2nc(N3CCN(CC)CC3)cc(C)c2c1	-63.1	0	0	0	?	?
COCCCNc1nnc(Cc2ccc(Cl)cc2)c(=O)[nH]1	0	0	0	0	0.41µM	0.82µM
CCOc1cc(/C=C/C(=O)c2ccc(Cl)cc2)cc(Cl)c1O	-	-	0	-	-	-
O=[N+]([O-])c1ccccc1/C=C/C=N/Nc1ccc(S(=O)(=O)Nc2ccc(Cl)cc2)cc1[N+](=O)[O-]	0	0	0	0	16µM	18µM
SMILES	IL-1B inflam inh	RORgamma inh	LDHA inh	Gal4-VP16 FLuc	TDP1 cell CPT	TDP1 cell noCPT
COC(=O)C1CCN(Cc2ccc(OCCCN3CCN(c4ccc([N+](=O)[O-])cc4)CC3)cc2)CC1	0	?	0	?	7.3µM	10µM
CC(=O)Nc1ccc2nc(SCCOc3ccc(C)cc3)sc2c1	-	-	0	-	0	?
COc1ccc(-c2nc(NCCN(C)C)nc3ccsc23)c(C)c1	-53.2	-	0	-	?	?
COc1ccc(-c2ocnc2C(=O)Nc2c(C)cccc2C)cc1	-	-	0	-	-	-
Cc1ccc(C(=O)NC(C(=O)Nc2ccccc2C)C(C)C)cc1 (stereo unspecified)	-	-	0	-	-	-
C=C1CCC[C@]2(C)C[C@H]3OC(=O)C(CNCC(OC)OC)[C@H]3CC12 (stereo partly specified)	-78	0	0	0	?	18µM
C=C(C)COc1ccc(-c2ncnc(C(F)(F)F)c2-c2ccccc2)c(O)c1	0	0	0	0	0	?
CC(C(=O)NC(C)(C)C)N(c1ccc(F)cc1)S(C)(=O)=O (stereo unspecified)	-	-	0	-	-	-
Cc1cc(CNC(=O)[C@H](C)[C@@H]2C[C@@]2(C)[C@@H](NC(=O)OCc2ccccc2)c2ccccc2)nn1C	0	?	0	?	23µM	?
Cc1onc(C(=O)N2CCN(C(c3ccccc3)c3ccccc3)CC2)c1[N+](=O)[O-]	-98.7	0	0	0	?	?
O=C(Nc1ccc2oc(-c3cccc(Br)c3)nc2c1)c1ccc2c(c1)OCCO2	-	-	0	-	-	-
Cc1ccc(C(=O)Nc2cccc(-c3ccc(N4CCOCC4)nn3)c2)cc1[N+](=O)[O-]	0	-	0	-	10µM	?
CC(=O)N(C)c1ccc(NC(=S)Nc2ccc(C(C)C)cc2)cc1	0	7.08µM	0	22.4µM	16.4µM	25.9µM
CC(C)C(NC(=O)c1ccccc1Cl)C(C)C	-	-	0	-	-	-
COc1ccc(CNC(=O)c2ccc(S(=O)(=O)N3CC(C)CC(C)C3)cc2)cc1OC (stereo unspecified)	0	-	0	-	?	?
CC1CC(C)CN(C(=S)NC2CCCCC2)C1 (stereo unspecified)	0	?	0	?	?	25.9µM
O=c1c2ccc(F)cc2ncn1Cc1coc(-c2cccs2)n1	-	-	0	-	-	-
CCn1cnc2c1c(=O)n(CC(=O)NCc1cccs1)c(=O)n2Cc1ccccc1	-	-	0	-	-	-
CC(=O)c1cccc(NS(=O)(=O)c2ccc3c(c2)N(C(C)=O)CCO3)c1	0	?	0	0	?	21µM
Cc1ccc(C(=O)Nc2cccc(-c3nc(CNC(=O)C4(C)CC4)c(C)o3)c2)s1	-	-	-	-	0	0
CCCN(Cc1cc2cc(OC)ccc2[nH]c1=O)C(=O)c1ccncc1	0	0	0	0	?	16.4µM
Cc1nn(-c2ccccn2)c2nc(-c3cccs3)cc(C(=O)NCc3ccco3)c12	0	14µM	0	?	23µM	23µM

Bioassay records (PubChem BioAssay)
